We go through 13 compounds from PubChem BioAssay.

The nature of test [1]: compounds binding Alexa647 anti-His antibody – biochemical, small-molecule microarray, 635 nm fluorescence, artefact control for SMM control protein annotation, primary screen (AID 1128).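 Further: score merges feature fluorescence with signal-to-noise for each printed compound spot.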 The note with it: higher = more signal.
Test [2] has as its system Human papillomavirus type 1a E7 protein (residues 1-88). The test can be described thus: HPV1a E7 small-molecule binders, primary screen, biochemical, small-molecule microarray, residues 1-88, 635 nm (AID 1129). The note with it: small-molecule microarray binding, fluorescence 635 nm; higher = more signal.
In test [3] the target is Focal adhesion kinase 1 (Homo sapiens) (UniProt Q05397). The test can be described thus: PTK2 protein binding on printed compound slides – biochemical, small-molecule microarray, 635/667 nm fluorescence, BSA, DTT, primary screen (AID 1130).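 Further: composite of spot emission at 667 nm and signal to noise over triplicate slides.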 The note with it: 635 nm fluorescence, higher = more signal.
The subject of test [4] is Fibrinogen (Alexa647-labelled). Kind of test: Alexa647-fibrinogen binding to printed small molecules – biochemical, small-molecule microarray, 635/667 nm fluorescence, artefact control for SMM control-protein annotation, profiling panel (AID 1131).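 Further: z-score merges 667 nm fluorescence with per-spot signal-to-noise over triplicate slides.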 The note with it: fibrinogen-A647 binding fluorescence, higher = more signal.
Test [5] addresses Follistatin (Homo sapiens) (UniProt P19883). Kind of test: FST protein binding to printed compounds – biochemical, small-molecule microarray, 635/667 nm fluorescence, primary screen (AID 1132). The note with it: 635 nm fluorescence, higher = more signal.
In test [6] the target is Fibroblast growth factor 2 (Homo sapiens) (UniProt P09038). Kind of test: basic fibroblast growth factor binding to printed compounds – biochemical, small-molecule microarray, 635/667 nm fluorescence, primary screen (AID 1133). The note with it: FGF2, fluorescence 635/667, higher = more signal.
Test [7] in a line: JC-1 mitochondrial potential readout, lung cancer cells – cell-based, A549, JC-1 fluorescence, basal, 24 h, 100 nL, profiling panel (AID 1138).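 Further: A549 lung adenocarcinoma cells under basal conditions with no added stimulus; test concentration not given here.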 The note with it: higher = more signal.
Another test deals with Lefty1. The test can be described thus: Lefty1 protein binding to printed compounds – biochemical, small-molecule microarray, 635/667 nm fluorescence, primary screen (AID 1139). As to conditions: fluorescence 635/667, higher = more signal.
Test [8] concerns wheat germ agglutinin (Triticum aestivum), Alexa647-labelled. Kind of test: Alexa647-WGA lectin binding to printed small molecules – biochemical, small-molecule microarray, 635/667 nm fluorescence, artefact control for SMM control-protein annotation, profiling panel (AID 1140).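 Further: score merges 667 nm feature emission with signal to noise over triplicate slides.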 As to conditions: WGA-A647 binding, 635 nm fluorescence, higher = more signal.
In test [9] the target is Luciferin 4-monooxygenase (Photinus pyralis) (UniProt P08659). Kind of test: inhibition of purified Photinus pyralis luciferase – biochemical, luminescence, purified enzyme, 2006 set, primary screen (AID 1141).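 Further: cell-free assay with purified firefly luciferase at 100 ng per well in PBS; test concentration not given here.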 As to conditions: purified firefly luciferase, SteadyGlo luminescence, 30 min; higher = more signal, called active from +8 up or from −8 down.

Active and inactive are the calls of the source.

Chain of Luciferin 4-monooxygenase (Photinus pyralis) (P08659 whole entry, looked up): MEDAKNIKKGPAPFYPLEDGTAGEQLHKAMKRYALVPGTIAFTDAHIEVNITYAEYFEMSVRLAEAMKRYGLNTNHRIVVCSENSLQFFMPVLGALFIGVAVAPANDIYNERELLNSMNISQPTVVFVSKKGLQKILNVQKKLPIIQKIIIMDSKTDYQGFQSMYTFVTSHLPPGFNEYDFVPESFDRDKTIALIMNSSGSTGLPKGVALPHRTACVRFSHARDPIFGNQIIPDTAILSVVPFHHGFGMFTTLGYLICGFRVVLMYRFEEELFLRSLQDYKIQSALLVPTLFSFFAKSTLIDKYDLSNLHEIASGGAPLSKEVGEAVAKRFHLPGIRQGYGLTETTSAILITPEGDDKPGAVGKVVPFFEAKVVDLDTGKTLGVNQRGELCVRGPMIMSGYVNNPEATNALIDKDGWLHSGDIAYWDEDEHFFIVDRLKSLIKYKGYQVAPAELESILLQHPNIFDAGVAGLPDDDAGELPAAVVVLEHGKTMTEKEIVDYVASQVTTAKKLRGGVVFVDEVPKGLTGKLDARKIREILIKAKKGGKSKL
Chain of Focal adhesion kinase 1 (Homo sapiens) (Q05397 whole entry, looked up): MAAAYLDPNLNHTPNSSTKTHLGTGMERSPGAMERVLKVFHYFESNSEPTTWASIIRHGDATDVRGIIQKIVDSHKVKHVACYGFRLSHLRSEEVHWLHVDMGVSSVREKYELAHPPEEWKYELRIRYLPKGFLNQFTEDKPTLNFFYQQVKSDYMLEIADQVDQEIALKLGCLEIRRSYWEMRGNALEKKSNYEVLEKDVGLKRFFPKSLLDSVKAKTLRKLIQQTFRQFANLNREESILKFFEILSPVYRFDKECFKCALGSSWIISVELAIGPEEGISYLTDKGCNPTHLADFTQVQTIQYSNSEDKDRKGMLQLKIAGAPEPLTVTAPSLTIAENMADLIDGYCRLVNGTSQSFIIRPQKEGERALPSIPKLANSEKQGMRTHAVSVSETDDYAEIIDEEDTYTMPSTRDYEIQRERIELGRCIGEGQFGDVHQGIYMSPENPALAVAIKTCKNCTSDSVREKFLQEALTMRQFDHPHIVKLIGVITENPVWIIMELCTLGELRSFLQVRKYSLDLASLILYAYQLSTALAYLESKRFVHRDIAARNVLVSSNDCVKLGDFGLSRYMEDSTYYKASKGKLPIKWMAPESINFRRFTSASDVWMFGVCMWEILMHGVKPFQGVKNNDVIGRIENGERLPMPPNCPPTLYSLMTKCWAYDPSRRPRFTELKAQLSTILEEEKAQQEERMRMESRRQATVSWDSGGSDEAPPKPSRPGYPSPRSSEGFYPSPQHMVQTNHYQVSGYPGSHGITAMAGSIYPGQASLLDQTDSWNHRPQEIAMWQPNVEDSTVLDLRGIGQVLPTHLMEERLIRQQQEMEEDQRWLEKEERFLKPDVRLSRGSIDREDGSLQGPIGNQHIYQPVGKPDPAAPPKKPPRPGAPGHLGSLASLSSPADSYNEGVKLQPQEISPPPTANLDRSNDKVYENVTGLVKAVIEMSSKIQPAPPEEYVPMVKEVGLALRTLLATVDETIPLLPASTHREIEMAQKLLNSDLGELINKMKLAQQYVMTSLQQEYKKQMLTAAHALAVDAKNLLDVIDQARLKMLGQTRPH
Chain of Follistatin (Homo sapiens) (P19883 whole entry, looked up): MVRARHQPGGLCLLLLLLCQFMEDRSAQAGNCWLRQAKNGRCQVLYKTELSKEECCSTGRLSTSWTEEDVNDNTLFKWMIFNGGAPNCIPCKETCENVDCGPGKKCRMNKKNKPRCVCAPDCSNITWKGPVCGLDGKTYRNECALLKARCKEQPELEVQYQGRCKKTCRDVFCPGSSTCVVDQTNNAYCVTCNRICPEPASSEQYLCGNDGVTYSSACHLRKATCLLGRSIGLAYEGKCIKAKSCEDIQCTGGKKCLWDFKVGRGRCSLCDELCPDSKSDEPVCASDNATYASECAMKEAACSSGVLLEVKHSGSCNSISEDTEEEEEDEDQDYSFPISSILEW
Chain of Fibroblast growth factor 2 (Homo sapiens) (P09038 whole entry, looked up): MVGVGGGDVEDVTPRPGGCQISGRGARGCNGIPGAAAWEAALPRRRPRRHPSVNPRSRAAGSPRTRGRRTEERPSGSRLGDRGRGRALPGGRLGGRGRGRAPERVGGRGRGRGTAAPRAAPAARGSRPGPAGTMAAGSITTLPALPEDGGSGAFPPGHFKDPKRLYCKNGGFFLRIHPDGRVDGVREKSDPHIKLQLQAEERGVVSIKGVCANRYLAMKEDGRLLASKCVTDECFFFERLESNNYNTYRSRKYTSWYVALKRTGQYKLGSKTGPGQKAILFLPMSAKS

As for `COC(=O)[C@@H]1N=C(c2ccc(OCCCO)cc2)O[C@@H]1c1ccccc1`, the composite z-score in test [1] is 1.33; in [2], -0.314; in test [3] it was -0.137; in test [4], -0.887; in test [5], -1.36; in test [6], -0.837. Also, the composite z-score was -0.447 in the test with Lefty1 and -0.0306 in [8]. Also, the z-score in test [7] was 0.135; in test [9] it was -13.4 (active).
Consider `COCCOC(=O)N1C(=O)[C@@]2(c3cc(C#CCCO)ccc31)[C@H](c1ccc(OCCO)cc1)N1[C@H](c3ccccc3)[C@H](c3ccccc3)OC(=O)[C@H]1[C@@H]2C(=O)Nc1nc2ccccc2s1`, for which the composite z-score amounted to 0.872 in [1]; 1.15 in test [2]; 0.479 in test [3]; 0.817 in test [4]; 1.32 in test [5]; 0.759 in [6]. For the same compound, the composite z-score in the test on Lefty1 is 1.41; in test [8], 1.13. The values for the z-score in test [7] and in test [9] were -2.37 and -2.18 (inactive), respectively.
Consider `NCCCCCNC(=O)[C@H]1C[C@H]2C(=O)N3CCC[C@H]3C(=O)N2[C@H]1c1cccc(OCCO)c1`, for which the composite z-score was 3.3 in [1]; 0.987 in test [2]; 0.0204 in test [3]; 0.83 in [4]; 0.208 in test [5]; -0.146 in test [6]. The composite z-score with Lefty1 is -0.285; in [8], 1.29. For the same compound, the values for the z-score in test [7] and in test [9] were -0.705 and -0.165 (inactive), respectively.
With `CC(C)C(CO)N1C(=O)[C@@H]2[C@H]3C(=O)OCC=C[C@H]3OC23C=CCN(c2ccc(Cl)cc2)C(=O)[C@@H]13` (stereo not given in full), the composite z-score in test [1] is -1.82; in test [2], -1.22; in test [3] it was -0.265; in [4], -0.934; in test [5] it was -0.728; in test [6], -0.794. Besides, the composite z-score in the test on Lefty1 is -0.712; in [8] it was -0.928. For the same compound, the figures for the z-score in [7] and in test [9] were 1.05 and -0.469 (inactive), respectively.
`[N-]=[N+]=Nc1ccccc1C[C@@]1(C(=O)N2CCOCC2)N=C(c2ccc(OCCCO)cc2)O[C@@H]1c1ccccc1`: the composite z-score in test [1] worked out at 1.19; in test [2] it was 1.19; in test [3], 0.625; in [4], 0.986; in [5], 1.32; in test [6], 1.35. Besides, the composite z-score in the test with Lefty1 stood at 0.3; in [8] it was 0.313. Moreover, the figures for the z-score in test [7] and in test [9] were 1.08 and -2.43 (inactive), respectively.
As for `CCCN1C(=O)[C@@]2(Cc3ccccc31)N=C(c1ccc(OCCCO)cc1)O[C@H]2c1ccccc1`, the composite z-score in test [1] amounted to 0.293; in test [2] it was 1.17; in [3], 0.881; in test [4] it was 0.829; in [5], 1.23; in test [6], 1.31. Also, the composite z-score in the test with Lefty1 was 0.256; in [8] it was 0.801. Also, the z-score in test [7] was 1.69; in test [9], -3.25 (inactive).
Regarding `COc1ccc([Si](C)(C)[C@H]2[C@H](CC(=O)N3CCC[C@H]3CO)O[C@@]3(C(=O)N(Cc4ccc(N5CCOC5=O)cc4)c4ccccc43)[C@@H]2C)cc1`, the composite z-score in [1] amounted to 2.43; in test [2], 1.18; in [3], 0.395; in [4], 0.692; in [5], 1.34; in test [6], 1.56. Besides, the figures for the composite z-score (with Lefty1; in test [8]) were 1.16 and 0.697, respectively. Further, the z-score was 2.59 in test [7] and 0.31 (inactive) in test [9].
For `CC1=C2[C@@H](CCc3ccccc3)OB(O)C[C@@H]2[C@@H]2C(=O)N(Cc3ccccc3)C(=O)[C@@H]2C1`, the composite z-score in test [1] is 0.0349; in [2] it was 0.55; in test [3] it was -0.0683; in [4], 0.987; in test [5] it was 0.946; in test [6] it was 0.33. Moreover, the results for the composite z-score (with Lefty1; in [8]) were 0.388 and 0.505, respectively. Besides, the z-score in [7] is 0.758; in test [9], -0.653 (inactive).
Turning to `O=C1O[C@@H](c2ccccc2)[C@@H](c2ccccc2)N2[C@@H](c3ccc(OCCO)cc3)[C@]3(C(=O)Nc4ccc(C#CC5=CCCCC5)cc43)[C@@H](C(=O)NC[C@H](O)c3ccccc3)[C@H]12`, the composite z-score came out at 2.25 in test [1]; 1.21 in test [2]; 0.234 in test [3]; 0.829 in test [4]; 1.42 in test [5]; 1.38 in test [6]. Also, the composite z-score is 1.25 in the test with Lefty1 and 0.254 in [8]. For the same compound, the z-score was -1.48 in test [7] and -0.773 (inactive) in test [9].
On to `COc1cc(OC)c(C(O)C2C=CC3C(=O)N(Cc4ccccc4)C(=O)C3N2n2cnnc2)cc1Br` (stereo not given), for which the composite z-score was 2.21 in test [1]; 1.17 in [2]; 0.381 in test [3]; 0.973 in [4]; 1.03 in test [5]; -0.148 in test [6]. Further, the composite z-score in the test with Lefty1 stood at 0.363; in test [8], 1.02. In addition, the z-score in test [7] is -1.08; in [9], 0.647 (inactive).
As to `Cc1ccc(NN2C(C(O)c3c(F)cccc3Cl)C=CC3C(=O)N(C4CCCCC4)C(=O)C32)cc1` (stereo not given), the composite z-score in [1] was 1.5; in test [2], 1.2; in test [3] it was 0.601; in test [4] it was 1.04; in test [5] it was 0.842; in [6] it was -0.413. The composite z-score with Lefty1 was -0.209; in test [8], 1.26. Moreover, the figures for the z-score in test [7] and in test [9] were 1.19 and 0.289 (inactive), respectively.
In the case of `COCCCNC(=O)[C@@]1(CCC(=O)OC(C)(C)C)N=C(c2ccc(OCCCO)cc2)O[C@H]1c1ccccc1N=[N+]=[N-]`, the composite z-score in test [1] was 3.41; in [2], 1.26; in test [3], 1.04; in [4] it was 1.05; in [5], 1.1; in test [6] it was 1.15. Further, the composite z-score with Lefty1 is -0.167; in [8] it was 0.548. For the same compound, the z-score is 2.07 in test [7] and -7.45 (inactive) in test [9].
Regarding `COC(=O)C1(CC(C)C)C=C2C(=C(c3ccccc3)C(=O)C2C)CN1` (stereo not given), the composite z-score is 1.75 in test [1]; 0.166 in [2]; 0.879 in test [3]; 0.579 in test [4]; 0.111 in test [5]; 0.953 in test [6]. Besides, the composite z-score stood at 0.0364 in the test with Lefty1 and 0.663 in [8]. The values for the z-score in [7] and in test [9] were 0.674 and 0.53 (inactive), respectively.
